Data on 9 compounds can be found in PubChem BioAssay (NCI).

Test [1] in a line: NCI Yeast Anticancer Drug Screen. Data for the rad50 strain (AID 155).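 Note: 0% = growth of vehicle-only cultures of the same strain.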 The conditions noted are these: S. cerevisiae rad50 strain growth inhibition, stronger effect = higher value. In a few lines: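 Yeast carrying a defined DNA repair defect were exposed to test compounds, and growth was compared with vehicle-treated controls to give percent inhibition.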
Test [2] can be described thus: NCI Yeast Anticancer Drug Screen. Data for the mec2-1 strain (AID 157). The conditions noted are these: S. cerevisiae mec2-1 strain, stronger effect = higher value. Put shortly: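 Readout is yeast growth inhibition, normalised to vehicle-treated controls, in the mec2-1 strain exposed to compound.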
Test [3] is described as follows: NCI Yeast Anticancer Drug Screen. Data for the sgs1 mgt1 strain (AID 161).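 Note: 0% = growth of cultures given vehicle only.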 The conditions noted are these: S. cerevisiae sgs1 mgt1 strain, stronger effect = higher value. In a few lines: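 Percent growth inhibition was derived by comparing compound-exposed mutant yeast with vehicle-exposed cultures. The strain carries alterations in DNA damage repair.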
The nature of test [4]: NCI Yeast Anticancer Drug Screen. Data for the cln2 rad14 strain (AID 165).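 Note: 0% = growth equal to vehicle treated cultures.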 The conditions noted are these: S. cerevisiae cln2 rad14 strain, stronger effect = higher value. Put shortly:
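Relative to vehicle controls, growth inhibition of compound-treated cln2 rad14 yeast was recorded.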

The nature of test [5]: NCI Yeast Anticancer Drug Screen. Data for the bub3 strain (AID 167). The conditions noted are these: S. cerevisiae bub3 mutant strain, stronger effect = higher value. In a few lines:
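Compounds were applied to a genetically altered yeast strain carrying a cell-cycle control defect. Growth inhibition was scored against vehicle-treated controls.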

A short description of test [6]: NCI Yeast Anticancer Drug Screen. Data for the mlh1 rad18 strain (AID 175). The conditions noted are these: S. cerevisiae mlh1 rad18 strain growth inhibition, stronger effect = higher value. Put shortly:
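Test agents were incubated with a yeast strain of defined genotype (DNA damage repair defect). Inhibition of growth was derived by comparison with vehicle-exposed cultures.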

Where [7] appears, read: at 5.0 µM (retest, dose inferred, filed as 0.5).
Setting [8] is: at 50.0 µM (retest, dose inferred, filed as 5.0).

The panel holds about 79,000 compounds, 15% with a hit somewhere; the sample as a whole holds those more often. Unmarked numbers belong to inactive results. Active and inactive are the calls of the source. Cut-off read from the data, not from the text of the source: active = growth inhibition above about 70%; inactive = the rest.

As for `CCN(CC)c1ccc(Cl)c2c1C(O)(C(C)C)C2(C)C` (configuration not stated), the growth inhibition in test [1] (setting [7]) is -20%; in test [1] (setting [8]), 96% (active); in test [1] (at 50.0 µM), 88.2% (active); in test [2] (setting [7]), 9%; in test [2] (setting [8]), 97% (active); in test [2] (at 50.0 µM), 92.4% (active). In addition, the growth inhibition in test [3] (setting [7]) was 1%; in test [3] (setting [8]), 97% (active); in test [3] (at 50.0 µM) it was 89.7% (active); in test [4] (setting [7]), 24%; in test [4] (setting [8]), 98% (active); in test [4] (at 50.0 µM) it was 89.3% (active). Besides, the growth inhibition is 14% in test [5] (setting [7]); 98% (active) in test [5] (setting [8]); 89.8% (active) in test [5] (at 50.0 µM); 17% in test [6] (setting [7]); 98% (active) in test [6] (setting [8]); 87.5% (active) in test [6] (at 50.0 µM).
For `COc1ccc2cc(C(=O)CCCC(C)C(=O)O)ccc2c1` (configuration not stated), the growth inhibition is 0% in test [1] (setting [7]); -9% in test [1] (setting [8]); 74.6% (active) in test [1] (at 50.0 µM); -9% in test [2] (setting [7]); -11% in test [2] (setting [8]); -7.85% in test [2] (at 50.0 µM). Besides, the growth inhibition in test [3] (setting [7]) is 0%; in test [3] (setting [8]) it was 38%; in test [3] (at 50.0 µM), 2.85%; in test [4] (setting [7]), -3%; in test [4] (setting [8]), -22%; in test [4] (at 50.0 µM) it was -48%. The growth inhibition in test [5] (setting [7]) is -4%; in test [5] (setting [8]), -9%; in test [5] (at 50.0 µM), 3.55%; in test [6] (setting [7]), -12%; in test [6] (setting [8]) it was -4%; in test [6] (at 50.0 µM), 2.95%.
Regarding `N/N=C(/N)SCCCCCCCCCCS/C(N)=N/N`, the growth inhibition is -6% in test [1] (setting [7]); 5% in test [1] (setting [8]); 21.4% in test [1] (at 50.0 µM); -4% in test [2] (setting [7]); 78% (active) in test [2] (setting [8]); 48.5% in test [2] (at 50.0 µM). Further, the growth inhibition in test [3] (setting [7]) was -35%; in test [3] (setting [8]) it was 76% (active); in test [3] (at 50.0 µM) it was 82.3% (active); in test [4] (setting [7]), -10%; in test [4] (setting [8]), -28%; in test [4] (at 50.0 µM) it was 51.9%. The growth inhibition in test [5] (setting [7]) was -6%; in test [5] (setting [8]), 7%; in test [5] (at 50.0 µM), 15.2%; in test [6] (setting [7]), -8%; in test [6] (setting [8]) it was 39%; in test [6] (at 50.0 µM) it was 79.8% (active).
In the case of `C=C(CN(C)C)C(=O)c1ccc(Oc2ccccc2)cc1`, the growth inhibition in test [1] (setting [7]) is 99% (active); in test [1] (setting [8]), 100% (active); in test [1] (at 50.0 µM) it was 99.2% (active); in test [2] (setting [7]), 99% (active); in test [2] (setting [8]), 100% (active); in test [2] (at 50.0 µM) it was 99.4% (active). Moreover, the growth inhibition was 99% (active) in test [3] (setting [7]); 100% (active) in test [3] (setting [8]); 59.5% in test [3] (at 50.0 µM); 71% (active) in test [4] (setting [7]); 99% (active) in test [4] (setting [8]); 99.4% (active) in test [4] (at 50.0 µM). Further, the growth inhibition in test [5] (setting [7]) was 99% (active); in test [5] (setting [8]), 100% (active); in test [5] (at 50.0 µM), 98.8% (active); in test [6] (setting [7]) it was 98% (active); in test [6] (setting [8]) it was 100% (active); in test [6] (at 50.0 µM) it was 99.5% (active).
On to `ClCc1ccc2ccc3ccc(CCl)nc3c2n1`, for which the growth inhibition in test [1] (setting [7]) is 31%; in test [1] (setting [8]), 81% (active); in test [1] (at 50.0 µM), 47.1%; in test [2] (setting [7]), 67%; in test [2] (setting [8]) it was 93% (active); in test [2] (at 50.0 µM) it was 43%. Moreover, the growth inhibition in test [3] (setting [7]) was 65%; in test [3] (setting [8]), 93% (active); in test [3] (at 50.0 µM), 70.2% (active); in test [4] (setting [7]), 29%; in test [4] (setting [8]), 81% (active); in test [4] (at 50.0 µM), 27.8%. Moreover, the growth inhibition in test [5] (setting [7]) is -7%; in test [5] (setting [8]) it was 95% (active); in test [5] (at 50.0 µM), 59%; in test [6] (setting [7]), 72% (active); in test [6] (setting [8]), 94% (active); in test [6] (at 50.0 µM), 62%.
`N#CC(c1c(Cl)cccc1N1CCCCC1)N1CCCCC1` (configuration not stated): the growth inhibition in test [1] (setting [7]) is 31%; in test [1] (setting [8]), 75% (active); in test [1] (at 50.0 µM), 86.9% (active); in test [2] (setting [7]), 34%; in test [2] (setting [8]), 78% (active); in test [2] (at 50.0 µM) it was 87.4% (active). For the same compound, the growth inhibition was 41% in test [3] (setting [7]); 85% (active) in test [3] (setting [8]); 87.6% (active) in test [3] (at 50.0 µM); 30% in test [4] (setting [7]); 61% in test [4] (setting [8]); 80.4% (active) in test [4] (at 50.0 µM). Besides, the growth inhibition in test [5] (setting [7]) was 37%; in test [5] (setting [8]), 92% (active); in test [5] (at 50.0 µM), 91.2% (active); in test [6] (setting [7]) it was 46%; in test [6] (setting [8]) it was 84% (active); in test [6] (at 50.0 µM), 87.7% (active).
As to `COc1ccc(C2CC(=O)CC(=O)C2)cc1`, the growth inhibition in test [1] (setting [7]) was -6%; in test [1] (setting [8]), -23%; in test [1] (at 50.0 µM), 65.2%; in test [2] (setting [7]), 5%; in test [2] (setting [8]) it was -8%; in test [2] (at 50.0 µM) it was 10.1%. For the same compound, the growth inhibition in test [3] (setting [7]) was -7%; in test [3] (setting [8]) it was 2%; in test [3] (at 50.0 µM), 32.5%; in test [4] (setting [7]), -64%; in test [4] (setting [8]) it was -20%; in test [4] (at 50.0 µM), -3.35%. Besides, the growth inhibition is -25% in test [5] (setting [7]); -15% in test [5] (setting [8]); 16% in test [5] (at 50.0 µM); -12% in test [6] (setting [7]); 0% in test [6] (setting [8]); 55.5% in test [6] (at 50.0 µM).
On to `CCCCCCC(=O)CCCCCC/C=C\CC1OC(=O)C(N)(CO)C1O` (configuration not stated), for which the growth inhibition was 34% in test [1] (setting [7]); 98% (active) in test [1] (setting [8]); 91.5% (active) in test [1] (at 50.0 µM); 45% in test [2] (setting [7]); 99% (active) in test [2] (setting [8]); 93.5% (active) in test [2] (at 50.0 µM). Besides, the growth inhibition in test [3] (setting [7]) is 43%; in test [3] (setting [8]), 98% (active); in test [3] (at 50.0 µM) it was 93.2% (active); in test [4] (setting [7]), 55%; in test [4] (setting [8]), 98% (active); in test [4] (at 50.0 µM), 90% (active). The growth inhibition is 80% (active) in test [5] (setting [7]); 98% (active) in test [5] (setting [8]); 91% (active) in test [5] (at 50.0 µM); 58% in test [6] (setting [7]); 98% (active) in test [6] (setting [8]); 91.5% (active) in test [6] (at 50.0 µM).
For the compound `O=C(/C=C(/c1ccccc1)P(=O)(c1ccccc1)c1ccccc1)c1ccccc1`, the growth inhibition in test [1] (setting [7]) is -2%; in test [1] (setting [8]), 97% (active); in test [1] (at 50.0 µM), 97.9% (active); in test [2] (setting [7]), -15%; in test [2] (setting [8]), 97% (active); in test [2] (at 50.0 µM) it was 98.6% (active). Besides, the growth inhibition in test [3] (setting [7]) was -5%; in test [3] (setting [8]) it was 97% (active); in test [3] (at 50.0 µM), 98.8% (active); in test [4] (setting [7]), -4%; in test [4] (setting [8]), 71% (active); in test [4] (at 50.0 µM), 97.8% (active). Also, the growth inhibition in test [5] (setting [7]) was -5%; in test [5] (setting [8]), 86% (active); in test [5] (at 50.0 µM), 97.8% (active); in test [6] (setting [7]), 15%; in test [6] (setting [8]) it was 99% (active); in test [6] (at 50.0 µM) it was 98.6% (active).
